Here are results for 8 molecules from PubChem BioAssay (EPA / NIEHS).

Assay [1] in a line: APR_HepG2_NuclearSize_24hr: Apredica 24-hour HepG2 Assay for Nuclear Size (AID 2282907). The note with it: high-content imaging, actives raise or lower the signal. The method, boiled down:
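Read-out: nuclear diameter from Hoechst 33342 (2 ug/mL) imaging of fixed HepG2 cells, 20x, six fields/well. Compounds ran at 0.39–200 uM for 24 hr, 0.5% DMSO final. Gain or loss was fitted bidirectionally relative to the DMSO baseline.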

Assay [2] can be described thus: APR_HepG2_CellLoss_24hr: Apredica 24-hour HepG2 Assay for Cell Loss (AID 2282908).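 On AC50: fit in both directions so a hit may be cell loss or gain.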 The note with it: high-content imaging. The method, boiled down:
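Read-out: Hoechst 33342-stained nuclei counted by automated fluorescence imaging after formaldehyde fixation and Triton permeabilization. Ten concentrations, 0.39 to 200 uM, duplicate wells, 0.5% DMSO final. Gain or loss of signal fitted relative to DMSO baseline.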

The nature of assay [3]: APR_HepG2_MicrotubuleCSK_24hr: Apredica 24-hour HepG2 Assay for Microtubule CSK Stabilty (AID 2282909). The note with it: HepG2 microtubule cytoskeleton imaging, actives raise or lower the signal. The method, boiled down: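 Read-out: alpha-tubulin immunofluorescence intensity by automated high-content imaging of fixed HepG2 cells after 24 h compound treatment. Ten concentrations, 0.39 to 200 uM, in duplicate; DMSO 0.5% v/v. Taxol positive control; DMSO-normalized bidirectional curve fitting.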

Assay [4] in a line: APR_HepG2_MitoticArrest_24hr: Apredica 24-hour HepG2 Assay for Mitotic Arrest (AID 2282910). The settings on record: high-content imaging, actives raise or lower the signal. The essentials: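 Treatment lasted 24 hr in the human HepG2 line at 0.39–200 uM, solvent held at 0.5% DMSO. Fixed cells were stained with Hoechst 33342 and anti-phospho-histone H3, imaged at 20x, and analysed by gain- or loss-of-signal fitting against DMSO.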

The nature of assay [5]: APR_HepG2_MitoMembPot_24hr: Apredica 24-hour HepG2 Assay for Mitochondrial Membrane Potential (AID 2282911). The settings on record: imaging, actives raise or lower the signal. The method, boiled down: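 Cells are dosed for 24 hr across 0.39 to 200 uM with solvent held at 0.5% DMSO. They are then stained with 250 nM MitoTracker Red CMXRos for 30 min, fixed in 3.7% formaldehyde and imaged.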

Assay [6] is described as follows: APR_HepG2_p53Act_24hr: Apredica 24-hour HepG2 Assay for p53 Activation (AID 2282913).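 Further: p53 protein immunofluorescence averaged per cell in HepG2 with Hoechst nuclei.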 The settings on record: high-content imaging, actives raise or lower the signal. The method, boiled down:
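Human HepG2 liver cells; 24 hr cpd treatment, 0.39–200 uM, 0.5% DMSO final. Fixed in 3.7% formaldehyde, permeabilized with 0.5% Triton X-100, stained with anti-p53/Cy5 plus Hoechst 33342. Six images per well at 20x; gain or loss vs DMSO.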

Assay [7] is described as follows: APR_HepG2_CellCycleArrest_72hr: Apredica 72-hour HepG2 Assay for Cell Cycle Arrest (AID 2282914). The note with it: high-content imaging, actives raise or lower the signal. The essentials: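 Read-out is Hoechst-stained nuclear DNA content measured by automated fluorescence imaging (20x, six images per well), fitted in both directions relative to DMSO. Human HepG2 liver cells received 0.39–200 uM compound for 72 hr at 0.5% v/v DMSO.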

Assay [8] can be described thus: APR_HepG2_CellLoss_72hr: Apredica 72-hour HepG2 Assay for Cell Loss (AID 2282915). The settings on record: high-content imaging. The method, boiled down:
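HepG2 cells were exposed for 72 hr to compounds at 0.39–200 uM (ten concentrations, duplicate) in 0.5% v/v final DMSO. Nuclei were stained with Hoechst 33342 after 3.7% formaldehyde fixation, imaged at 20x, and counted; fits bidirectional versus DMSO.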

The nature of assay [9]: APR_HepG2_P-H2AX_72hr: Apredica 72-hour HepG2 Assay for H2AX Phosphorylation (AID 2282916).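 Further: phospho-histone H2A.x immunostain intensity per cell marking DNA damage.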 The settings on record: imaging, actives raise or lower the signal. The method, boiled down:
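Readout: phospho-H2A.x immunofluorescence (FITC secondary) plus Hoechst nuclear stain, high-content imaging at 20x, six fields/well. HepG2, 72 hr compound exposure, 0.39–200 uM, final DMSO 0.5% v/v. Gain or loss fitted relative to DMSO baseline.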

Assay [10] in a line: APR_HepG2_MitoMembPot_72hr: Apredica 72-hour HepG2 Assay for Mitochondrial Membrane Potential (AID 2282917). The settings on record: imaging, actives raise or lower the signal. The essentials: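 HepG2 cells exposed 72 h to compounds at 0.39–200 uM (0.5% v/v DMSO, duplicates); MitoTracker Red CMXRos 250 nM loaded 30 min before 3.7% formaldehyde fixation, imaged by HCS fluorescence. Bidirectional fit versus DMSO.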

Assay [11] is described as follows: APR_HepG2_MitoticArrest_72hr: Apredica 72-hour HepG2 Assay for Mitotic Arrest (AID 2282918). The note with it: high-content imaging, actives raise or lower the signal. The essentials:
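Read-out is phospho-histone H3 immunofluorescence with Hoechst nuclear segmentation, imaged at 20x. Human HepG2 liver cells received ten concentrations (0.39–200 uM, final DMSO 0.5% v/v) for 72 hr before fixation. Gain or loss of signal was fitted relative to DMSO.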

A short description of assay [12]: APR_HepG2_MicrotubuleCSK_72hr: Apredica 72-hour HepG2 Assay for Microtubule CSK Stabilty (AID 2282919). The settings on record: HepG2 microtubule cytoskeleton, high-content imaging, actives raise or lower the signal. The method, boiled down:
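Ten-point dosing (0.39–200 uM, 0.5% DMSO) of HepG2 for 72 hr, with taxol as the cytoskeletal positive control. The cells were formaldehyde-fixed and then stained with alpha-tubulin/Cy5 and Hoechst. Imaging at 20x used a −2 um Z offset for tubulin.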

A short description of assay [13]: APR_HepG2_P-H2AX_24hr: Apredica 24-hour HepG2 Assay for H2AX Phosphorylation (AID 2282920). The note with it: high-content imaging, actives raise or lower the signal. The method, boiled down:
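HepG2, 24 hr, cpd 0.39–200 uM (10 conc, duplicate), DMSO 0.5% v/v final. Fix 3.7% formaldehyde, Triton X-100 permeabilize, anti-phospho-H2A.x 1:200 + Hoechst 2 ug/mL. Imaged, bidirectional fit vs DMSO.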

Assay [14] is described as follows: APR_HepG2_StressKinase_72hr: Apredica 72-hour HepG2 Assay for Stress Kinase (AID 2282921). The settings on record: HepG2 stress kinase (phospho-c-Jun) imaging, actives raise or lower the signal. The method, boiled down: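 Phospho-c-Jun immunofluorescence measured by high-content imaging at 20x, six fields per well; bidirectional curve fitting against DMSO as baseline. Dosing: 0.39–200 uM, 72 h, 0.5% DMSO final.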

Assay [15] in a line: APR_HepG2_p53Act_72hr: Apredica 72-hour HepG2 Assay for p53 Activation (AID 2282923).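 Further: average cellular p53 protein immunofluorescence intensity in HepG2 cells.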 The settings on record: high-content imaging, actives raise or lower the signal. The method, boiled down: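 Readout: p53 immunofluorescence quantified by automated high-content imaging at 20x, six fields per well, nuclei located via Hoechst. Dosing ran 72 hr over ten concentrations from 0.39 to 200 uM; bidirectional curve fitting against DMSO baseline.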

The nature of assay [16]: APR_HepG2_MitoMass_72hr: Apredica 72-hour HepG2 Assay for Mitochondrial Mass (AID 2282924).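 Further: MitoTracker Red CMXRos stain intensity per cell imaged as mitochondrial mass.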 The settings on record: high-content imaging, actives raise or lower the signal. The method, boiled down:
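Steps: treat HepG2 72 hr (0.39–200 uM, duplicate wells); load MitoTracker Red CMXRos, 250 nM, 30 min; fix with 3.7% formaldehyde, permeabilise with 0.5% Triton X-100; capture images, nuclei via Hoechst 33342; fit bidirectionally against DMSO.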

Assay [17] in a line: APR_HepG2_NuclearSize_72hr: Apredica 72-hour HepG2 Assay for Nuclear Size (AID 2282925). The settings on record: high-content imaging, actives raise or lower the signal. The method, boiled down: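 Compounds (0.39–200 uM, final DMSO 0.5%) were applied to HepG2 for 72 hr. Cells were then formaldehyde-fixed, permeabilized and labelled with Hoechst 33342. Nuclear diameter was quantified from six images per well.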

Assay [18] can be described thus: APR_HepG2_StressKinase_24hr: Apredica 24-hour HepG2 Assay for Stress Kinase (AID 2282922). The settings on record: HepG2 stress kinase (phospho-c-Jun) imaging, actives raise or lower the signal. The essentials: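 After 24 hr compound treatment (up to 200 uM, final DMSO 0.5% v/v), HepG2 cells are fixed and multiplex-labeled; phospho-c-Jun intensity is captured by high-content fluorescence imaging and analyzed relative to DMSO.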

A short description of assay [19]: APR_HepG2_MitoMass_24hr: Apredica 24-hour HepG2 Assay for Mitochondrial Mass (AID 2282912). The settings on record: high-content imaging, actives raise or lower the signal. The essentials:
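HepG2, 24 hr dosing, 10 concentrations 0.39–200 uM in duplicate, DMSO 0.5% final. MitoTracker Red CMXRos 250 nM, 30 min pre-fix; 3.7% formaldehyde fix. Imaging-based fluorescence intensity; gain/loss fit vs DMSO baseline.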

SMILES strings stand for the structures. The source made the active and inactive calls. How the source made its calls: active means hit-call score of the fitted dose curve at least 0.9, where 1 is the maximum; inactive means score below 0.9.

For the molecule `CC(C)N(C(=O)SCC(Cl)=C(Cl)Cl)C(C)C`, the molecule was classed as inactive in assay [1], in assay [3], in assay [4], in assay [5], in assay [6] and in assay [7]. For the same molecule, the result in assay [9], in assay [10], in assay [11], in assay [13], in assay [14] and in [15] was inactive. For the same molecule, the molecule was called inactive in assay [16] and in [17]. For the same molecule, the results for the AC50 in assay [2], in assay [8] and in [12] were 113 µM (active), 110 µM (active) and 99.5 µM (active), respectively.

As to `S=C1NCCN1`, the call in assay [1], in assay [2], in assay [3], in assay [4], in [5] and in assay [6] was inactive. In addition, the outcome in assay [7], in [8], in assay [9], in assay [10], in assay [11] and in [12] was inactive. For the same molecule, the molecule was called inactive in [13], in assay [14], in assay [18], in [15], in assay [16] and in assay [17].

Consider `CCOP(=S)(OCC)OC(Cl)C(Cl)(Cl)Cl` (stereo unspecified), for which the call in assay [1], in [3], in [4], in assay [19], in [6] and in [9] was inactive. The outcome in assay [10], in assay [11], in [13], in assay [14], in assay [15] and in assay [16] was inactive. Also, the outcome in assay [17] was inactive. For the same molecule, the AC50 (usually the concentration at which the activity in the assay is half-maximal) is 97.5 µM (active) in [2]; 151 µM (active) in [5]; 165 µM (active) in assay [7]; 144 µM (active) in [8]; 109 µM (active) in assay [12].

On to `CCC(=NOC/C=C/Cl)C1=C(O)CC(C2CCOCC2)CC1=O` (stereo unspecified), for which the molecule was called inactive in assay [1], in assay [2], in assay [3], in assay [4], in [5] and in assay [6]. Further, the outcome in assay [7], in [8], in assay [9], in assay [10], in assay [11] and in assay [12] was inactive. Besides, the molecule was classed as inactive in [13], in assay [14], in assay [15], in assay [16] and in assay [17].

In the case of `CC(C)=CC1C(C(=O)OCN2C(=O)C3=C(CCCC3)C2=O)C1(C)C` (stereo unspecified), the outcome in assay [1], in assay [4], in assay [5], in assay [19], in assay [6] and in assay [7] was inactive. Besides, the molecule was called inactive in assay [9], in assay [10], in assay [11], in [12], in [14] and in [15]. For the same molecule, the molecule was called inactive in assay [16] and in assay [17]. Also, the AC50 in assay [2] was 109 µM (active); in assay [3], 105 µM (active); in assay [8] it was 100 µM (active); in assay [13] it was 99.3 µM (active).

As to `CCCCOC(=O)c1ccccc1C(=O)O`, the call in assay [1], in [2], in [3], in assay [4], in [5] and in assay [19] was inactive. For the same molecule, the call in assay [6], in assay [7], in assay [8], in assay [9], in assay [10] and in [11] was inactive. Besides, the result in assay [12], in assay [13], in assay [14], in [15], in [16] and in assay [17] was inactive.

Turning to `CCCCSP(=O)(SCCCC)SCCCC`, the result in assay [1], in assay [2], in assay [3], in assay [4], in assay [5] and in [19] was inactive. For the same molecule, the molecule was classed as inactive in [6], in assay [7], in assay [9], in [11], in assay [12] and in [13]. Moreover, the molecule was classed as inactive in assay [14], in [15], in assay [16] and in [17]. For the same molecule, the AC50 in assay [8] was 87.3 µM (active); in assay [10], 157 µM (active).

For the molecule `C#CC(C)(C)NC(=O)c1cc(Cl)cc(Cl)c1`, the result in [1], in assay [2], in [3], in assay [4], in assay [5] and in assay [6] was inactive. The outcome in assay [7], in [9], in [10], in [11], in assay [12] and in assay [13] was inactive. The molecule was called inactive in assay [14], in assay [15], in assay [16] and in [17]. In [8], the AC50 was 69.1 µM (active).
